G9a block: inhibitors of human histone lysine methyltransferase G9a; G9a H3K9 monomethylation, AlphaScreen, 2 h; Potency, µM (top dose mostly 102 µM), for inactives: at the highest dose activity, negative = inhibition, most hits filed as inhibitors; 350,000 compounds, 8.8% hits; note: potency is the fitted concentration of half-maximal effect; nearly all actives have a fitted effect of over 75% in size
Target sequence (Q96KQ7 913-1193 limits assumed): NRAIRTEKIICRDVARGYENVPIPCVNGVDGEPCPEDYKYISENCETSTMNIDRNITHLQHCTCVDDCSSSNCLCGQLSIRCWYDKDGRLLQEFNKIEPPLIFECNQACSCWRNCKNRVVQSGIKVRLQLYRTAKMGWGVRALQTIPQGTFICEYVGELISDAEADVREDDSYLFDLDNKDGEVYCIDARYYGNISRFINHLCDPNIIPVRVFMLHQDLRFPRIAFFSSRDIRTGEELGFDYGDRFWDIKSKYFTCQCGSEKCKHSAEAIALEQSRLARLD
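Readings reflect AlphaScreen signal from monomethyl-H3K9 antibody detection. HMT at 20 nM; substrate b-H3K9 500 nM; cofactor SAM 20 uM; 2 h RT reaction; compounds tested as titrations in qHTS with 15 min preincubation.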
Tau FP inhib: blocks human tau fibril formation measured by polarization; P10636; K18 P301L tau heparin fibrillization, Alexa594 FP, 6 h; Potency, µM (highest dose often 57.7 µM), without a hit: top-dose activity, negative = inhibition, usual class: inhibitors; 280,000 compounds, 0.39% hits; note: potency is the fitted concentration of half-maximal effect; nearly all actives have a fitted effect of over 55% in size
Target sequence (P10636 561-689 P618L limits assumed): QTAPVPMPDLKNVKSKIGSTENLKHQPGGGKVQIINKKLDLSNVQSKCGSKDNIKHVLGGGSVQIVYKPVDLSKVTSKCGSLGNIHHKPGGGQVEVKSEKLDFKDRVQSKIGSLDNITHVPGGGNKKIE
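Human tau K18 […] P301L fragment, 15 uM unlabeled plus 0.24 uM Alexa 594-labeled tau (final), with compound and 20 uM heparin in 100 mM sodium acetate pH 7; 6 hr at 37 C, then Alexa 594 FP read.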
Sfp inh: Sfp phosphopantetheinyl transferase inhibition. Q9F4F7. Biochemical Sfp PPTase activity, qHTS. Potency, µM, for the others: largest response in the series, negative = inhibition, hits mostly inhibitors. 310,000 compounds, 3.5% hits;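 note: the enzyme is Sfp with the accession as filed and its product quenches rhodamine fluorescence; potency is the fitted concentration of half-maximal effect; 0% = enzyme reaction without inhibitor and -100% = no enzyme wells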
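Sfp 15 nM + cpd, 15 min RT; start w/ rhodamine-CoA 5 uM, BHQ-2-YbbR 12.5 uM (final); 50 mM Hepes pH 7.6, 10 mM MgCl2, 0.01% NP-40, 0.01% BSA; read 525/598 nm at 0 and 30 min.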
FBPA coupling cs: counter-screen for Giardia aldolase inhibitors: coupling enzyme system; coupling enzyme system counterscreen, AmpLite Red fluorescence; activity change, negative = inhibition, % at 58.2 µM, hits read low; 290,000 compounds, 0.67% hits; AID 2472; in the data active = activity change below about -30%
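Counterscreen of the coupled detection system alone, without aldolase: glyceraldehyde-3-phosphate coupling enzymes plus AmpLite Red readout. Compounds at 57.5 uM final, 10 min RT preincubation, 20 min RT reaction, fluorescence 525/598 nm.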
Tau fluor cs: counter-screen for tau fibril formation inhibitors | tau K18 P301L Alexa594 fluorescence, heparin fibrillization | Potency, µM (titrated, usually from 57.7 µM), for inactives: at the highest dose activity change, negative = decrease | 280,000 compounds, 0.93% hits | AID 1463; note: potency is the fitted concentration of half-maximal effect; nearly all actives have a fitted effect of over 55% in size
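Human K18 P301L tau (15 uM unlabeled plus 0.24 uM Alexa 594-labeled, final) in 100 mM sodium acetate pH 7 was mixed with compound and 20 uM heparin and incubated 6 hr at 37 C.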
Tau ThT inhib: blocks human tau fibril formation measured by thioflavin T | Potency, µM (highest dose often 57.4 µM), without a hit: top-dose activity, negative = inhibition, actives largely listed as inhibitors | 270,000 compounds, 2.1% hits | recombinant tau K18 P301L, heparin-induced fibrillization, ThT fluorescence | AID 1460; note: potency is the fitted concentration of half-maximal effect; nearly all actives have a fitted effect of over 55% in size
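Using a mix of unlabeled (15 uM) and Alexa 594-labeled (0.24 uM) tau K18 P301L, heparin-triggered fibrillization over 6 hr at 37 C was scored by ThT fluorescence.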
The depositor's hits bear a star; u = inconclusive; x = no result given; [ ] = dose if it differs, or a comment. This is a sample that favours compounds with a hit; in the whole collection about 11% have one here. Unless noted, calls come from the whole dose curve; as a rule, active = well fitted curve in the direction sought with a large enough effect; inconclusive = small, poorly fitted or top-dose-only effect, or another doubt; inactive = no such curve, though single readings can be large; an effect the other way counts as inactive or inconclusive. Unless noted, % is set by controls: 0 for no effect and ±100 for the full control effect.

SMILES	G9a block	Tau FP inhib	Sfp inh	FBPA coupling cs	Tau fluor cs	Tau ThT inhib
CCN1C(=O)C2C(C1=O)N1C(c3ccccc3)C3C(=O)N(CC)C(=O)C3N1C2c1ccccc1 (centres undefined)	-2%[59 µM]	4%	13%	0	-5%	-11%
Cc1cc(C(=O)CSc2n[nH]c(N)n2)c(C)n1C1CC1	x	-3%	-34%	2	-3%	-6%
O=C(COC(=O)/C=C/c1ccco1)Nc1ccc(F)cc1Cl	u	-4%	-11%	1	-11%	-14%
CC(NC(=O)c1cc2ccccc2oc1=O)c1ccccc1 (centres undefined)	6%	x	2%	5	x	x
COc1ccc(-c2nc(C)c(CCNC(=O)c3cccs3)s2)cc1	3%[59 µM]	-10%	x	x	u	u
Cc1cc(N2CCC(C(=O)Nc3ccc(Cl)cc3)CC2)n2nc(C)c(-c3ccc(Cl)cc3)c2n1	-6%[59 µM]	3%	x	x	-13%	-1%
O=C(Cc1ccccc1)NNC(=S)Nc1ccccc1	u	-4%	14%	1	7%	-2%
O=C(Nc1nc2c(s1)CN(Cc1ccccc1)CC2)C1CCCC1	45µM*	-10%	-7%	-2	-10%	u
COC(=O)c1ccc(OC(=O)/C=C/c2ccco2)cc1	u	x	-1%	0	x	x
COc1cc(-c2cc(=O)c3c(O)c(OC)c(OC)c(O)c3o2)ccc1O	-1%[12.7 µM]	-6%	5µM*	-5	u	u
Cc1ccccc1CN(C)CCc1ccccn1	13µM*	2%	u	-1	4%	0%
CC(=O)Nc1ccc(N2C(=O)CC(c3ccccc3)CC2=O)cc1	14%	-3%	11%	8	2%	0%
COc1ccc(/C=N/NC(=S)Nc2c(C)n(C)n(-c3ccccc3)c2=O)cc1OC	x	4%	45µM*	1	-6%	-13%
CC[n+]1c(/C=C/Nc2ccccc2)oc2ccc(OC)cc21	u	-7%	5%	-6	-15%	u
N/C(=N\OC(=O)COc1ccc2ccccc2c1Br)c1ccncc1	9%	-1%	45µM*	1	-20%	u
O=C(Nc1ccc(C(=O)O)cc1)/C(=C\C=C\c1ccccc1)NC(=O)c1ccccc1Cl	31%	x	11%	x	x	x
O=C(O)c1cccc(-n2cccc2/C=C\[N+](=O)[O-])c1	x	u	-13%	0	-11%	u
CCc1cccc(NS(=O)(=O)c2cc(-c3cnc(C)o3)ccc2OC)c1	-30%[59 µM]	1%	x	x	-17%	-2%
CCn1cc(S(=O)(=O)CC(=O)Nc2ccc3c(c2)OCCO3)c2ccccc21	u	3%	4%	-6	-20%	-17%
CC(=O)OC[C@@]1(O)C[C@]23CCC4c5ccoc5CC[C@@]4(C)C2CCC1C3 (some centres undefined)	x	-4%	20%	-1	-5%	-6%
CCc1ccc2c(c1)c(=O)c(S(=O)(=O)c1ccccc1)cn2CC(=O)Nc1ccc(OC)cc1	-4%[59 µM]	-14%	x	x	-24%	6%
CCOC(=O)NC(NC(=S)Nc1ccccc1OC)C(Cl)(Cl)Cl (centres undefined)	u	6%	4%	1	-6%	1%
COc1cc2nc(N3CCN(C(=O)[C@H]4CCCO4)CC3)nc(N)c2cc1OC	x	-2%	-1%	-1	-10%	-14%
CCCn1c(SCC(=O)c2cc(OC)ccc2OC)nnc1C(C)C	50µM*	1%	-27%	1	2%	-8%
COc1cc(/C=N/Nc2cccc3cccnc23)cc(OC)c1O	10µM*	7%	50µM*	-1	u	u
SMILES	G9a block	Tau FP inhib	Sfp inh	FBPA coupling cs	Tau fluor cs	Tau ThT inhib
Cc1nnsc1C(=O)Nc1ccc(S(=O)(=O)N2CCC(C)CC2)cc1	19%	x	8%	2	x	x
CC(NC(=O)c1cccs1)C(S)c1ccccc1 (centres undefined)	20%	x	17%	0	x	x
CN1CCCN(C(=O)c2cccc3ccccc23)CC1	18%	x	15%	-1	x	x
CC(=O)N1CCc2c(sc(NC(=O)c3ccc([N+](=O)[O-])o3)c2C#N)C1	2.8µM*	-10%	10µM*	-11	-19%	u
COc1cc(NC(=S)NCc2ccc(S(N)(=O)=O)cc2)c(OC)cc1Cl	35µM*	9%	-23%	6	-13%	-2%
CC1CCc2c(sc(/N=C/c3cccnc3)c2C(N)=O)C1 (centres undefined)	-25%[12.7 µM]	-9%	50µM*	-2	-3%	u
Nc1nc(SCC(=O)c2cc(F)ccc2F)n[nH]1	40µM*	-5%	0%	0	-6%	-6%
COc1ccc(CNC(=O)Nc2cccs2)cc1OC	13µM*	10%	25µM*	1	-10%	-17%
Cc1cc(NC(=O)c2cc([N+](=O)[O-])cc([N+](=O)[O-])c2C)no1	x	-9%	79µM*	-2	-3%	12%
Cc1ccc(NCc2nc3ccccc3n2CCOc2ccccc2)cc1	2.2µM*	11%	u	-11	u	u
O=S(=O)(Nc1nc2ccccc2nc1Nc1ccc2c(c1)OCCO2)c1cccs1	u	15%	-2%	4	u	13µM*
S=C(c1cn(Cc2ccccc2)c2ccccc12)N1CCOCC1	25µM*	6%	14%	-1	-16%	5%
Cc1nc2cccnc2n1C1CCN(C(=O)Nc2ccc(Cl)cc2)CC1	8%[12.7 µM]	-4%	x	x	-11%	4%
O=C(/C=C/c1ccccc1)NC(=S)Nc1ccc2c3c(cccc13)CC2	14%[59 µM]	-5%	12%	1	-9%	-15%
COc1ccc(-c2nc(SCC(=O)N3CCC(C)CC3)n[nH]2)cc1	-9%[59 µM]	-5%	x	x	-11%	-15%
O=C(NNc1ccc([N+](=O)[O-])cc1)Nc1ccccc1	u	x	u	-2	x	x
O=C(C1CCN(Cc2cccs2)CC1)N1CCN(Cc2ccc3c(c2)OCO3)CC1	2.5µM*	-3%	u	-1	-10%	-11%
C/C(=N\Nc1nc(C(C)(C)C)cs1)c1ccccc1	71µM*	x	-16%	-4	x	x
